Experimental data taken from PubChem BioAssay (NCATS).
Results filed as inconclusive are left out. Activity calls are given as the source filed them. The call rests on the fitted dose curve; in most records, active means well fitted inhibition curve with a large enough effect; inconclusive means small, poorly fitted or top-dose-only effect; inactive means flat fitted curve, though single readings scatter.

Legend:
Test in all cases: qHTS profiling for inhibitors of Plasmodium falciparum proliferation (AID 504749); further: nearly all actives have a fitted effect of over 60% in size
Conditions in all cases: P. falciparum in erythrocytes, SYBR Green DNA, 72 h
CP297 = test system: CP297
In short: (§1)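 Readout was DNA-dye fluorescence from lysed cultures, ex 485/em 535 nm. Parasitized red cells had grown 72 h with compound; data scaled between 0.29 uM artemisinin and DMSO wells and corrected using vehicle-only plates.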

CP305 = test system: CP305
In short: as §1

CP315 = test system: CP315
In short: as §1

CP325 = test system: CP325
In short: as §1

CP329 = test system: CP329
In short: as §1

CP335 = test system: CP335
In short: as §1

DFO2036 = test system: DFO2036
In short: as §1

DIV14 = test system: DIV14
In short: as §1

DIV17 = test system: DIV17
In short: as §1

DIV30 = test system: DIV30
In short: as §1

Dd2 = test system: Dd2
In short: as §1

ECU = test system: ECU
In short: as §1

GB4 = test system: GB4
In short: as §1

HB3 = test system: HB3
In short: as §1

ICS = test system: ICS
In short: as §1

N140 = test system: N140
In short: as §1

P93_24 = test system: P93_24
In short: as §1

P94_40 = test system: P94_40
In short: as §1

PAD = test system: PAD
In short: as §1

JCK = test system: JCK
In short: as §1

Measured: Potency
Potency means the concentration at half of the fitted maximal effect.

CC[C@]1(O)CC2CN(CCc3c([nH]c4ccccc34)[C@@](C(=O)OC)(c3cc4c(cc3OC)N(C)[C@H]3[C@@](O)(C(=O)OC)[C@H](OC(C)=O)[C@]5(CC)C=CCN6CC[C@]43[C@@H]65)C2)C1 (some centres undefined)
active: CP297 3010 nM | CP305 3380 nM | CP315 1690 nM | CP325 3380 nM | CP329 2390 nM | CP335 675 nM | DFO2036 3550 nM | DIV14 6750 nM | DIV17 6750 nM | DIV30 1900 nM | Dd2 178 nM | ECU 2240 nM | GB4 1900 nM | HB3 398 nM | ICS 708 nM | N140 2820 nM | P93_24 1260 nM | P94_40 1000 nM | PAD 4470 nM

CC(=O)O[C@H]1C(=O)[C@@]2(C)[C@H]([C@H](OC(=O)c3ccccc3)[C@]3(O)C[C@H](OC(=O)[C@H](O)[C@@H](NC(=O)c4ccccc4)c4ccccc4)C(C)=C1C3(C)C)[C@]1(OC(C)=O)CO[C@@H]1C[C@@H]2O
active: CP297 757 nM | CP305 601 nM | CP315 478 nM | CP325 536 nM | CP329 601 nM | CP335 269 nM | DFO2036 282 nM | DIV14 953 nM | DIV17 953 nM | DIV30 601 nM | Dd2 126 nM | ECU 891 nM | GB4 338 nM | HB3 1000 nM | ICS 398 nM | JCK 11200 nM | N140 631 nM | P93_24 631 nM | P94_40 355 nM | PAD 708 nM
